Assay results published in the supplement of paper PMC11732987, “Enantioselective OTUD7B fragment discovery through chemoproteomics screening and high-throughput optimisation” (Communications Chemistry, 2025).

Assays:
Assay in all cases: log2 ratio of Biotin-Ahx-Ub-VS probe labelling (fragment/DMSO); higher = less target engagement (more negative = stronger competition), active = hit call of the paper (q ≤ 0.05, log2 ratio ≤ -1)
Settings in all cases: compound concentration: 200 uM; treatment time: 3 h
USP34 = USP34 (UniProt Q70CQ2)
Chain of USP34 (Q70CQ2 whole entry, the tested form may be a part): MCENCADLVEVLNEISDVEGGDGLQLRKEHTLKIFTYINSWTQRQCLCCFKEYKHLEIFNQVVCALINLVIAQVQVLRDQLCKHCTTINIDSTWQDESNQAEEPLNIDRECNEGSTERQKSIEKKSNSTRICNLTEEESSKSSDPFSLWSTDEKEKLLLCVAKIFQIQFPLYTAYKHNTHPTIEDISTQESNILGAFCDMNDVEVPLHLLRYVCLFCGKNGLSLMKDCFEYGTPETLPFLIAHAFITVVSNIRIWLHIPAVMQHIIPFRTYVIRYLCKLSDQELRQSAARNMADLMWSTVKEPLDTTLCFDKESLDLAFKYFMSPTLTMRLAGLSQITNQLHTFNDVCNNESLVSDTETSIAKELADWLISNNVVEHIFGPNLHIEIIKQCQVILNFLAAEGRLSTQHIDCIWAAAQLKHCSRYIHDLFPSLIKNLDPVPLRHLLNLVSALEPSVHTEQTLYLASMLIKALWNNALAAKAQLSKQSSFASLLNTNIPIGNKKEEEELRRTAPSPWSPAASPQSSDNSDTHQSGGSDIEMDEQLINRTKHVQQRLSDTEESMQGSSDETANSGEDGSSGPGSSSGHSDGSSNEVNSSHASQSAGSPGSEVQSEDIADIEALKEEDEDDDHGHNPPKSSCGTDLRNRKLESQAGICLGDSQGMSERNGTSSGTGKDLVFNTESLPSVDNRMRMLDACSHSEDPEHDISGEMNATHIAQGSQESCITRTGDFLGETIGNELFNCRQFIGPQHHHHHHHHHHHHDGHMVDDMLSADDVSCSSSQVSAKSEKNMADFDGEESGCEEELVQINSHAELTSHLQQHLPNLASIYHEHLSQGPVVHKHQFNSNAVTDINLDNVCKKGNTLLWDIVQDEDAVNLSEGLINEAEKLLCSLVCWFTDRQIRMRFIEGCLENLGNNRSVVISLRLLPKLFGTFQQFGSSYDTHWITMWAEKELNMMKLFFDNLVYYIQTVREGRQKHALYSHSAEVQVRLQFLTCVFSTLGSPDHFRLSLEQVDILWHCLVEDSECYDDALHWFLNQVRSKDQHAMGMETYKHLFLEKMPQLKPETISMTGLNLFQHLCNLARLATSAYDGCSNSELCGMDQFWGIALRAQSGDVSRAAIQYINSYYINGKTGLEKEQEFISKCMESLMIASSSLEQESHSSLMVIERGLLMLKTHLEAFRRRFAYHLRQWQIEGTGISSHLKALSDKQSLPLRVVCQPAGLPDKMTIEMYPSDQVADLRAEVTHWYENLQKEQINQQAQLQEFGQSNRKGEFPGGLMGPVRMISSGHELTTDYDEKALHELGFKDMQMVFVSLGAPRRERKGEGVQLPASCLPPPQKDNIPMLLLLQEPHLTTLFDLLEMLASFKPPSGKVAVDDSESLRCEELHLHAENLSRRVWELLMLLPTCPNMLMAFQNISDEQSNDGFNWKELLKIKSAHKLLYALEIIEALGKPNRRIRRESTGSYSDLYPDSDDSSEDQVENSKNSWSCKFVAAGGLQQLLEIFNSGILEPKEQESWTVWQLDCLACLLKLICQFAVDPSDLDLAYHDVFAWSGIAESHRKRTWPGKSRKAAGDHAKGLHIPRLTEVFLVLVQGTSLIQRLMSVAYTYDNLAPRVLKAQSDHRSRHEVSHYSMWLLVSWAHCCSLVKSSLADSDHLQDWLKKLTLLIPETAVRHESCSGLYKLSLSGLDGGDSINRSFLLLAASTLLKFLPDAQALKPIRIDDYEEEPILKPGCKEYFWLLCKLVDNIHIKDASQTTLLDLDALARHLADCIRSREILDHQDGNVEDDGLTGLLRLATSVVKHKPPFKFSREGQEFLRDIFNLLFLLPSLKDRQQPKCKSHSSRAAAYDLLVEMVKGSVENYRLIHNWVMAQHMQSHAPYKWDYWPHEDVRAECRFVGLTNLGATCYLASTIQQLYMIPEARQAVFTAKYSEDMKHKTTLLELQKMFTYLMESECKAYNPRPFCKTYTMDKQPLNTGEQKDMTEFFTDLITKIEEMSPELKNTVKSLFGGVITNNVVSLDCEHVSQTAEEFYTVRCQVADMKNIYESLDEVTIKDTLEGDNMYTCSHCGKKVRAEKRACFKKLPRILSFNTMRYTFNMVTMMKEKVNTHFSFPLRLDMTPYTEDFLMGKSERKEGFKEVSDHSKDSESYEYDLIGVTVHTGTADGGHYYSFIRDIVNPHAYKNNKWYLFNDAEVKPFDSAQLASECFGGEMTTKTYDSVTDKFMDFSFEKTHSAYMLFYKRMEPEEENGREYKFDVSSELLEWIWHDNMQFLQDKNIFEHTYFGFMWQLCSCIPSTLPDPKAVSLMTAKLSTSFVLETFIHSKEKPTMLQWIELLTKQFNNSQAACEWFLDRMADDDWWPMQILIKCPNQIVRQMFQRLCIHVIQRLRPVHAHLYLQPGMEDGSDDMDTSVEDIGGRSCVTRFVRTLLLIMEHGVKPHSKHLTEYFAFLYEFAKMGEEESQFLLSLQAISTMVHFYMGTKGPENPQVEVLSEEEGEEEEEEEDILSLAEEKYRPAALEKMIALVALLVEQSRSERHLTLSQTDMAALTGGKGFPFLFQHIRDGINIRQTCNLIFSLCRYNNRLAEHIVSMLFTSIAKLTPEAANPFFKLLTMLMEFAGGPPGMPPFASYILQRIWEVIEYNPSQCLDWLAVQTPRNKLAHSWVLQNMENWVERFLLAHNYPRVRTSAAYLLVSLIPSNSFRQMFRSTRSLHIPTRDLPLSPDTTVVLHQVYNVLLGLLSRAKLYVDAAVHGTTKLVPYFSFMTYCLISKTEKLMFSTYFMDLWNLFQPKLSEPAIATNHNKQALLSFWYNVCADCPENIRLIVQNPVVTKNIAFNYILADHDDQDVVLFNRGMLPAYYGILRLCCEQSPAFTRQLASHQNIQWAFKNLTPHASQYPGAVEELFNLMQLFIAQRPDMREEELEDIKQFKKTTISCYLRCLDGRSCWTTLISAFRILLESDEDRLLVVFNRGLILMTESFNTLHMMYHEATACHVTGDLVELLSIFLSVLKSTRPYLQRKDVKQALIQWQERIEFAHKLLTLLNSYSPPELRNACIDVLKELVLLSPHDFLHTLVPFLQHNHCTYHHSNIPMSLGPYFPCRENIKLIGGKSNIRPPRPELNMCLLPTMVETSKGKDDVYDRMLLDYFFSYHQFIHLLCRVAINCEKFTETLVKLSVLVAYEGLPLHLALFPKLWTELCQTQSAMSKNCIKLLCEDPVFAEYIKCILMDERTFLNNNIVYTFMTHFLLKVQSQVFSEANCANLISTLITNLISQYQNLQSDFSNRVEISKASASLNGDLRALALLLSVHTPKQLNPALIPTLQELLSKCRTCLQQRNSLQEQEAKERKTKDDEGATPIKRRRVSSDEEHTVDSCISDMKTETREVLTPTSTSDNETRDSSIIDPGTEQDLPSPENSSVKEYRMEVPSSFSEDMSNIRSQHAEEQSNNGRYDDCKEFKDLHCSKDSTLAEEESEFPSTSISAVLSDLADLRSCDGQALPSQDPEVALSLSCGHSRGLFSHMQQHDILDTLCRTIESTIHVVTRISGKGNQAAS
Summary of the method: (§1)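 Triplicate samples of HEK293T lysate, 495 µg each, received fragment at 200 µM or vehicle for 3 h, followed by Biotin-Ahx-Ub-VS (0.5 µM final) for 1 h. After NeutrAvidin enrichment of labelled DUBs and LysC/trypsin digestion, peptides were run by diaPASEF LC-MS/MS. The values are average log2 fragment/vehicle ratios from global-median-normalised Spectronaut label-free quantities, tested by unpaired t-test on proteins having ≥2 unique peptides.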

USP36 = molecular target: T1, USP36 (UniProt Q9P275)
T1 sequence (whole entry): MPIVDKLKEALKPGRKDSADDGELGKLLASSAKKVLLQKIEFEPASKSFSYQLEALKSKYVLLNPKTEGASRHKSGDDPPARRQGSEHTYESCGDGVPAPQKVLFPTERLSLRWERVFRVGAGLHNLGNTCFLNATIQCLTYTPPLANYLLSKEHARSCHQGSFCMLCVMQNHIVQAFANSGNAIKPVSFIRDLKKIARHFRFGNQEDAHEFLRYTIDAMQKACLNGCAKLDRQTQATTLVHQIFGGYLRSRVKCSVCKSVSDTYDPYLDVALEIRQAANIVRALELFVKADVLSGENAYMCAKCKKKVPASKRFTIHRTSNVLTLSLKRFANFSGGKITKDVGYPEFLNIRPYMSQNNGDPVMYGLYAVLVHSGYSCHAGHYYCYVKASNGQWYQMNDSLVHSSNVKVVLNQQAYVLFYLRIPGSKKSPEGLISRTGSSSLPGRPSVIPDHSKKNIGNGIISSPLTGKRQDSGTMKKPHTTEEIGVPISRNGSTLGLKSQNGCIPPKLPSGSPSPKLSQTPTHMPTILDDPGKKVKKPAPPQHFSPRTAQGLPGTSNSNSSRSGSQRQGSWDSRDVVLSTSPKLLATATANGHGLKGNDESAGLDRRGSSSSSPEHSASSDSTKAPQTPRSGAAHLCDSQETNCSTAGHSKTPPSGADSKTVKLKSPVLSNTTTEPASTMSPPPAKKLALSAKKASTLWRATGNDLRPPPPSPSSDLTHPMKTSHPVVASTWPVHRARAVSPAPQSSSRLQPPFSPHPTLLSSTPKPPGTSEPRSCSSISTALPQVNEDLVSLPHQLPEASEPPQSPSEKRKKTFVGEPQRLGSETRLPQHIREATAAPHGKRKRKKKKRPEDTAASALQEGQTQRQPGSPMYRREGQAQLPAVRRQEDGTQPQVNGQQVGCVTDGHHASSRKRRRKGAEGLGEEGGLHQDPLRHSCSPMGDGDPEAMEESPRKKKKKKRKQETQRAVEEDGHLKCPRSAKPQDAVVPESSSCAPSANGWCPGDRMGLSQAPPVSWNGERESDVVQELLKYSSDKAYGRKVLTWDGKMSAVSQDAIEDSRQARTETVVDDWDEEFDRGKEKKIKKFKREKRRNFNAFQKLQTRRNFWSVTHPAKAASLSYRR
Summary of the method: as §1

USP38 = molecular target: T2, USP38 (UniProt Q8NB14)
T2 sequence (whole entry): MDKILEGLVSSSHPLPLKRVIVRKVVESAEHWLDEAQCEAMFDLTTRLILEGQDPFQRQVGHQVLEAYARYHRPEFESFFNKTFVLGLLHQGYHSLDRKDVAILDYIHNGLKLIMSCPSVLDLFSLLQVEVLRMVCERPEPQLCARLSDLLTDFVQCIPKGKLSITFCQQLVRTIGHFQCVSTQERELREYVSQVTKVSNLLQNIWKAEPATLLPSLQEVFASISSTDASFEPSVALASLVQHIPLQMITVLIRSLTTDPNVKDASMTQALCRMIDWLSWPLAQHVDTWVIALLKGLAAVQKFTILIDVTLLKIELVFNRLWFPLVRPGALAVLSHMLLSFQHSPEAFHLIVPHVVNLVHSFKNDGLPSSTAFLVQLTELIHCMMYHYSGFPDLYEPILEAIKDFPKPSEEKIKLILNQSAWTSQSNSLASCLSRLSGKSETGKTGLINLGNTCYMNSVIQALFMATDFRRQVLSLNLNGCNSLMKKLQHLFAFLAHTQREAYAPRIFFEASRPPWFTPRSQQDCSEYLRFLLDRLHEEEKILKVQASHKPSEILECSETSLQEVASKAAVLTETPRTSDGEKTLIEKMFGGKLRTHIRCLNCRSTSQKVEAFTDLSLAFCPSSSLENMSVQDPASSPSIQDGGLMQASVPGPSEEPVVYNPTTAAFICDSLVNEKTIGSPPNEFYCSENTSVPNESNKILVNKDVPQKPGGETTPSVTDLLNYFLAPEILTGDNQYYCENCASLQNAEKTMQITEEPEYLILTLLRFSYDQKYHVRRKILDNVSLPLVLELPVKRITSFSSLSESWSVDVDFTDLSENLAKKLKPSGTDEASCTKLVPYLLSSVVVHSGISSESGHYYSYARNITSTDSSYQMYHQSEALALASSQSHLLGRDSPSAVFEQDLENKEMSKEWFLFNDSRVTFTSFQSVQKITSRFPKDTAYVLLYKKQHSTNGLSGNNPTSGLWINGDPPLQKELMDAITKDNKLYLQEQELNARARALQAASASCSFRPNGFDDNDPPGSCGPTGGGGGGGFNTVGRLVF
Summary of the method: as §1

USP39 = molecular target: T3, USP39 (UniProt Q53GS9)
T3 sequence (whole entry): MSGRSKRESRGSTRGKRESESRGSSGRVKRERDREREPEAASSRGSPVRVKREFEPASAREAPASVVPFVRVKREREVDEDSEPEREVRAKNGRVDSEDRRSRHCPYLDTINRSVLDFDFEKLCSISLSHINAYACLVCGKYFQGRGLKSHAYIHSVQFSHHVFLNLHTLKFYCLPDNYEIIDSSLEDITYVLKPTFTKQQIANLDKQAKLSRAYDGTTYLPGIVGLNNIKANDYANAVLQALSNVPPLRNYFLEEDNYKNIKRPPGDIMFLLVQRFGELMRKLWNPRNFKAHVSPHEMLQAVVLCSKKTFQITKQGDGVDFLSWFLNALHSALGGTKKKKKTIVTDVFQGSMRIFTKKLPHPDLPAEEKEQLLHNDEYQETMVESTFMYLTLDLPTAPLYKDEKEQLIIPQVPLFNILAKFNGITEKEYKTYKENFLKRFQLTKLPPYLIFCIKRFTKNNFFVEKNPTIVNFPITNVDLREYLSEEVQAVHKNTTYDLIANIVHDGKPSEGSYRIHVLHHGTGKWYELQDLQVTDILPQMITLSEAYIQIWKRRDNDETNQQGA
Summary of the method: as §1

USP4 = molecular target: T4, USP4 (UniProt Q13107)
T4 sequence (whole entry): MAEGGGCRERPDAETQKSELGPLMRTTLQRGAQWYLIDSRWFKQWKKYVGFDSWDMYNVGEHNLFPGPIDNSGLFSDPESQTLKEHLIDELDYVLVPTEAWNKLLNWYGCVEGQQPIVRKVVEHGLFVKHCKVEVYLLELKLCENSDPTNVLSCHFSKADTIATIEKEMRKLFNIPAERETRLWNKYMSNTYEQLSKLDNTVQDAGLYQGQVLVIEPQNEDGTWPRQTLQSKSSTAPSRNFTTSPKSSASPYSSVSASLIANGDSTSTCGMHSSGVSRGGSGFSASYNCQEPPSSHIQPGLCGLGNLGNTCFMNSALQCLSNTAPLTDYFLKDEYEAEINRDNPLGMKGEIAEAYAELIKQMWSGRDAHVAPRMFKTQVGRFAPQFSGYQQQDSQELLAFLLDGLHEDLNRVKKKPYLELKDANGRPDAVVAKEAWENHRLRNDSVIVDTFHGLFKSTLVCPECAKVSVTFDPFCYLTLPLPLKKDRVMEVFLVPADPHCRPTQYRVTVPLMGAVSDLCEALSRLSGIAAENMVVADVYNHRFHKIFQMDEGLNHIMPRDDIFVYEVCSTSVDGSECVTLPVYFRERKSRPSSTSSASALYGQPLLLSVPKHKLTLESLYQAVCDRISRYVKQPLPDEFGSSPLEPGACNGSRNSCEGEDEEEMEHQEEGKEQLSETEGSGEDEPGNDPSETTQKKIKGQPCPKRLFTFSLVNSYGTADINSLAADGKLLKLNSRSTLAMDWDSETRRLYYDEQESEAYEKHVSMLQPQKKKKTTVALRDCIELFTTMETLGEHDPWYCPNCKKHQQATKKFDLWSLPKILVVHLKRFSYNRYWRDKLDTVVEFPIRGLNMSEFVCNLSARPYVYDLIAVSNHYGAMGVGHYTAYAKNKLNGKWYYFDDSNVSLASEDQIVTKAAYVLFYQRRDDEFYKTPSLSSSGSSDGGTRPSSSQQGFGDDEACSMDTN
Summary of the method: as §1

Measured: log2 ratio of Biotin-Ahx-Ub-VS probe labelling

COc1ccc(CN(C)C(=O)CCl)cc1
inactive: USP34 -0.0886 | USP36 0.0384 | USP38 0.0505 | USP39 0.298 | USP4 -0.016
